Data as given in PubChem BioAssay (Tox21).
Results filed as inconclusive are left out. The source made the active and inactive calls. Unless noted, calls follow the shape of the dose curve; as a rule, active = well fitted curve in the direction sought with a large enough effect in the repeat runs; inconclusive = weak or mixed curves; inactive = no such curve, though single readings can be large; an effect the other way counts as inactive or inconclusive.

Assays:
[1] = qHTS assay to test for compound auto fluorescence at 535 nm (green) in HEK293 cells (AID 720680)
[2] = qHTS assay to test for compound auto fluorescence at 460 nm (blue) in HEK293 cell free culture (AID 720681)
Method in brief: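 Compounds were added to cell-free DMEM with 10% FBS and fluorescence read directly. The blue channel used 405 nm excitation and 460 nm emission, with triamterene as the reference fluorophore.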

[3] = qHTS assay to test for compound auto fluorescence at 535 nm (green) in HEK293 cell free culture (AID 720682)
Method in brief: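 Measurement is a direct plate read of green fluorescence (485 nm in, 535 nm out) after compound addition to serum-supplemented DMEM lacking cells, with fluorescein used to express intensities.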

[4] = qHTS assay to test for compound auto fluorescence at 590 nm (red) in HEK293 cell free culture (AID 720683)
Method in brief: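 Cell-free wells of DMEM with 10% FBS received compound, and intrinsic fluorescence was read at excitation/emission 540/590 nm. Values expressed as equivalence to Rose Bengal sodium.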

[5] = qHTS assay to test for compound auto fluorescence at 590 nm (red) in HepG2 cell free culture (AID 720684)
Method in brief: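 Compound was pinned into wells holding MEM with 10% FBS and no cells, and red fluorescence was read at Ex/Em 540/590 nm. Signal is expressed as auto fluorescence equivalency relative to Rose Bengal sodium.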

[6] = qHTS assay to test for compound auto fluorescence at 460 nm (blue) in HepG2 cell free culture (AID 720685)
Method in brief: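 Compound (23 nL) or DMSO pinned into cell-free MEM with 10% FBS; blue fluorescence read at 405/460 nm excitation/emission, expressed as auto-fluorescence equivalency to triamterene.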

[7] = qHTS assay to test for compound auto fluorescence at 535 nm (green) in HepG2 cell free culture (AID 720686)
[8] = qHTS assay to test for compound auto fluorescence at 460 nm (blue) in HepG2 cells (AID 720687)
Method in brief: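 HepG2 cells in MEM with 10% FBS, attached overnight at 37 C, were exposed to compound or DMSO for 1 hr at 37 C, 5% CO2. Blue fluorescence was read at 405/460 nm, with triamterene as reference fluorophore.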

[9] = molecular target: Glucocorticoid receptor (Homo sapiens) (UniProt P04150); assay: qHTS assay to identify small molecule agonists of the glucocorticoid receptor (GR) signaling pathway (AID 720691; active = well fitted activation curve with a large enough effect in the signal ratio in the repeat runs, not every such curve was filed as active; the % refers to the signal ratio)
Method in brief: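 Reporter read-out: fluorescence intensity following 2 h room-temperature LiveBLAzer B/G FRET substrate loading. Prior step: GR-bla HeLa cells held 4 h, then treated 18 h at 37 C.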

[10] = molecular target: Glucocorticoid receptor (Homo sapiens) (UniProt P04150); assay: qHTS assay to identify small molecule antagonists of the glucocorticoid receptor (GR) signaling pathway (AID 720692; active = well fitted inhibition curve with a large enough effect in the signal ratio in the repeat runs, not every such curve was filed as active; the % refers to the signal ratio; also: potency is read from the fitted curve at half-maximal effect)
Method in brief: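 Dexamethasone (5 nM final) stimulated a stably integrated GRE-beta-lactamase reporter in HeLa cells during 18 h co-incubation with compounds; signal was quantified as fluorescence intensity of B/G FRET substrate after 2 h.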

[11] = qHTS assay to identify small molecule antagonists of the glucocorticoid receptor (GR) signaling pathway - cell viability counter screen (AID 720693); also: nearly all actives have a fitted effect of over 55% in size
[12] = qHTS assay for identifying genotoxic compounds that show differential cytotoxicity against isogenic chicken DT40 cell lines with known DNA damage response pathways - wild type cell line (AID 743012); also: nearly all actives have a fitted effect of over 60% in size; also: potency is read from the fitted curve at half-maximal effect
Method in brief: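 Using parental DT40 (300 cells/well), compounds delivered in DMSO incubate 40 h at 37 C/5% CO2. CellTiter-Glo reagent then stands 30 min at room temperature, and luminescence gives cell viability.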

[13] = qHTS assay for identifying genotoxic compounds that show differential cytotoxicity against isogenic chicken DT40 cell lines with known DNA damage response pathways - Rad54/Ku70 mutant cell line (AID 743015); also: nearly all actives have a fitted effect of over 60% in size; also: potency is read from the fitted curve at half-maximal effect
[14] = qHTS assay to identify small molecule antagonists of the androgen receptor (AR) signaling pathway - cell viability counter screen (AID 743033; also: nearly all actives have a fitted effect of over 45% in size)
[15] = molecular target: Androgen receptor (Homo sapiens) (UniProt P10275); assay: qHTS assay to identify small molecule antagonists of the androgen receptor (AR) signaling pathway (AID 743035; active = well fitted inhibition curve with a large enough effect in the signal ratio in the repeat runs, not every such curve was filed as active; the % refers to the signal ratio)
Method in brief: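 Using qHTS, AR-UAS-bla GripTite HEK293 cells received compound, then R1881, and were cultured 16 h at 37C/5% CO2 before a 2 h room-temperature LiveBLAzer B/G FRET substrate step and fluorescence measurement.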

[16] = molecular target: Androgen receptor (Homo sapiens) (UniProt P10275); assay: qHTS assay to identify small molecule agonists of the androgen receptor (AR) signaling pathway (AID 743036; active = well fitted activation curve with a large enough effect in the signal ratio in the repeat runs, with a control signal flat, not every such curve was filed as active; the % refers to the signal ratio)
Method in brief: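 Beta-lactamase under UAS control, stably integrated in HEK293 GripTite cells, reports receptor activation. After 16 h compound treatment, cells received FRET substrate for 2 h at room temperature before fluorescence reading.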

[17] = molecular target: Androgen receptor (Homo sapiens) (UniProt P10275); assay: qHTS assay to identify small molecule agonists of the androgen receptor (AR) signaling pathway using the MDA cell line (AID 743040; also: nearly all actives have a fitted effect of over 20% in size; also: potency is read from the fitted curve at half-maximal effect)
Method in brief: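 MDA-kb2 breast carcinoma cells carrying MMTV-luciferase (responsive to AR and GR), plated 5 h then treated 16 h with compounds at 37C, 0% CO2. Read-out was ONE-Glo luminescence after 30 min at room temperature.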

[18] = qHTS assay to identify small molecule antagonists of the androgen receptor (AR) signaling pathway using the MDA cell line - cell viability counter screen (AID 743041; also: nearly all actives have a fitted effect of over 45% in size)
Method in brief: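 MDA-kb2 AR-luc cells (MMTV-luciferase, AR/GR responsive) treated with compounds plus R1881 agonist for 16 h at 37C. CellTiter-Fluor added at 15.5 h; fluorescence read after 30 min in the same wells.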

[19] = molecular target: Androgen receptor (Homo sapiens) (UniProt P10275); assay: qHTS assay to identify small molecule antagonists of the androgen receptor (AR) signaling pathway using the MDA cell line (AID 743042; also: nearly all actives have a fitted effect of over 55% in size)
Method in brief: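 MDA-kb2 breast carcinoma cells carrying MMTV-luciferase (AR/GR responsive) were co-treated with compounds and the agonist R1881 for 16 h at 37C. Inhibition read as ONE-Glo luminescence; CellTiter-Fluor fluorescence measured in parallel for cytotoxicity.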

[20] = qHTS assay for identifying genotoxic compounds that show differential cytotoxicity against isogenic chicken DT40 cell lines with known DNA damage response pathways - Rev3 mutant cell line (AID 743014); also: nearly all actives have a fitted effect of over 55% in size; also: potency is read from the fitted curve at half-maximal effect
% is scaled to controls: 0 for no effect and ±100 for the full control effect.

Chain of Androgen receptor (Homo sapiens) (P10275 whole entry, looked up): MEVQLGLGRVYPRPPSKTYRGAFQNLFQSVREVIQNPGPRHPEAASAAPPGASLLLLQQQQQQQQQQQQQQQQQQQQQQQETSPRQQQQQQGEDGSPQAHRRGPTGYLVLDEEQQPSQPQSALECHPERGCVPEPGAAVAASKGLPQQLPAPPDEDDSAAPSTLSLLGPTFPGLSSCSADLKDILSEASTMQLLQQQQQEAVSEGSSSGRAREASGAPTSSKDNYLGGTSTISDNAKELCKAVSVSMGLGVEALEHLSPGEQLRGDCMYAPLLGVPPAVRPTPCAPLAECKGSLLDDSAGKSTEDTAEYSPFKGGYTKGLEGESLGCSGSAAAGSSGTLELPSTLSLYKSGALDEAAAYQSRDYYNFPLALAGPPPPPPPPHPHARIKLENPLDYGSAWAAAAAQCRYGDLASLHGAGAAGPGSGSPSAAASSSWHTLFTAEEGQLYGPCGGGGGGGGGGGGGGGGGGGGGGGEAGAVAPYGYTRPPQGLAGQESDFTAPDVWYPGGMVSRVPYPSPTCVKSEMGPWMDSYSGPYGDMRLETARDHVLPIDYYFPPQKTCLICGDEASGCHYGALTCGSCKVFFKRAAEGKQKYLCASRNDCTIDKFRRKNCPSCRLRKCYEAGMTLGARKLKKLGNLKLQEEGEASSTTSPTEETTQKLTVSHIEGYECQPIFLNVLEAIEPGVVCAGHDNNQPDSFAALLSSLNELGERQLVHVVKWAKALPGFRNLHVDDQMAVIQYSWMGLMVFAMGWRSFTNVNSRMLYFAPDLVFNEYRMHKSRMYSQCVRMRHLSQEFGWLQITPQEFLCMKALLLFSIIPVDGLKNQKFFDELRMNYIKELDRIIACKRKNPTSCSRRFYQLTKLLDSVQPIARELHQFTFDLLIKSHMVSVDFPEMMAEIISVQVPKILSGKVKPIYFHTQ
Chain of Glucocorticoid receptor (Homo sapiens) (P04150 whole entry, looked up): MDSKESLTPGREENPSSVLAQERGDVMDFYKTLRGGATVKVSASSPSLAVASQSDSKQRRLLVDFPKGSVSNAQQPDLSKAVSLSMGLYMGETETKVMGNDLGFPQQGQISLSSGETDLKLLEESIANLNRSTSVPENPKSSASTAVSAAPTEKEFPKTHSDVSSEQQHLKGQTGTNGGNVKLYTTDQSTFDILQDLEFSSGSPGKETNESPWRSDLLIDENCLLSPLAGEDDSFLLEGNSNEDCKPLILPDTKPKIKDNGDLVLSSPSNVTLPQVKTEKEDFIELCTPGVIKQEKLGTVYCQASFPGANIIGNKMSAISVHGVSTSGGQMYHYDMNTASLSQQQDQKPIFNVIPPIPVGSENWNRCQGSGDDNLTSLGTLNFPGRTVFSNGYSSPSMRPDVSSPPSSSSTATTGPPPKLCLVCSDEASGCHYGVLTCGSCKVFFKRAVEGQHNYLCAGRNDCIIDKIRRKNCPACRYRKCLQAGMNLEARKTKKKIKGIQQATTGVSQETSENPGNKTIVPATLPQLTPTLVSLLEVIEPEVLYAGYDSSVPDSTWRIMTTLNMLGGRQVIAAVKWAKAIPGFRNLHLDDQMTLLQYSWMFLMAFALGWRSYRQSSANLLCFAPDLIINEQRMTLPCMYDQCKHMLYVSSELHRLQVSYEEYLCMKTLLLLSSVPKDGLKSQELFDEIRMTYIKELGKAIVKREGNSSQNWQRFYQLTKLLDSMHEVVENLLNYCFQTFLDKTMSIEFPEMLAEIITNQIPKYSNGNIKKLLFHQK

CCOC(=O)Nc1ccc2c(c1)N(C(=O)CCN1CCOCC1)c1ccccc1S2
inactive: fluorescence, % of fluorescein [1] 0.023% [at 18.6 µM] | fluorescence, % of fluorescent control [2] 0.0825% [at 18.6 µM] | activity change [3] -0.0159% [at 18.6 µM] | fluorescence, % of fluorescent control [4] -0.268% [at 18.6 µM] | fluorescence, % of Rose Bengal [5] 0.0254% [at 18.6 µM] | fluorescence, % of fluorescent control [6] 0.0956% [at 18.6 µM] | fluorescence, % of fluorescein control [7] -0.013% [at 18.6 µM] | fluorescence, % of fluorescent control [8] -0.0127% [at 18.6 µM] | Potency [9] | Potency [10] | outcome [11] | Potency [12] | Potency [13] | outcome [14] | Potency [15] | outcome [16] | Potency [18] | outcome [19]
active: Potency [17] 12.7 µM

NCC[C@H](O)C(=O)N[C@@H]1C[C@H](N)[C@@H](O[C@H]2O[C@H](CN)[C@@H](O)[C@H](O)[C@H]2O)[C@H](O)[C@H]1O[C@H]1O[C@H](CO)[C@@H](O)[C@H](N)[C@H]1O
inactive: outcome [1] | Potency [2] | outcome [3] | outcome [4] | outcome [5] | Potency [6] | outcome [7] | Potency [8] | Potency [9] | Potency [10] | outcome [11] | Potency [20] | Potency [13] | outcome [14] | Potency [15] | outcome [16] | Potency [17] | Potency [18] | outcome [19]

NC(=S)Nc1cccc2ccccc12
inactive: fluorescence, % of fluorescein [1] 0.198% [at 3.72 µM] | fluorescence, % of fluorescent control [2] -0.0083% [at 3.72 µM] | activity change [3] 0.0539% [at 3.72 µM] | fluorescence, % of fluorescent control [4] -0.0289% [at 3.72 µM] | fluorescence, % of Rose Bengal [5] -0.172% [at 3.72 µM] | fluorescence, % of fluorescent control [6] 0.0279% [at 3.72 µM] | fluorescence, % of fluorescein control [7] 0.006% [at 3.72 µM] | fluorescence, % of fluorescent control [8] -0.0944% [at 3.72 µM] | activation [9] -4.91% [at 6.9 µM] | activity change, negative = inhibition [10] -3.43% [at 7.04 µM] | viability change, negative = cytotoxic [11] -9.87% [at 7.04 µM] | activity, negative = cytotoxicity [20] -8.62% [at 8.53 µM] | activity change, negative = cytotoxicity [14] 0.303% [at 7.04 µM] | viability change, negative = cytotoxic [18] -0.0936% [at 8.47 µM]

NS(=O)(=O)c1cc2c(cc1Cl)NC(CSCc1ccccc1)=NS2(=O)=O
inactive: fluorescence, % of fluorescein [1] -0.0376% [at 18.6 µM] | fluorescence, % of fluorescent control [2] -0.0458% [at 18.6 µM] | activity change [3] -0.222% [at 18.6 µM] | fluorescence, % of fluorescent control [4] 0.107% [at 18.6 µM] | fluorescence, % of Rose Bengal [5] 0.12% [at 18.6 µM] | fluorescence, % of fluorescent control [6] -0.0404% [at 18.6 µM] | fluorescence, % of fluorescein control [7] -0.0451% [at 18.6 µM] | fluorescence, % of fluorescent control [8] 0.19% [at 18.6 µM] | Potency [9] | Potency [10] | outcome [11] | Potency [12] | Potency [13] | Potency [18]

COC(=O)C1=C(C)NC(C)=C(C(=O)OCC(C)=O)C1c1ccccc1[N+](=O)[O-] (stereo not given)
active: Potency [10] 21.3 µM | Potency [12] 5.96 µM | Potency [20] 11.9 µM | Potency [13] 10.6 µM
inactive: outcome [1] | Potency [2] | outcome [3] | outcome [4] | outcome [5] | Potency [6] | outcome [7] | Potency [8] | Potency [9] | outcome [11]

COc1cc(C(=O)N2CCOCC2)cc(OC)c1OC
inactive: outcome [1] | Potency [2] | outcome [3] | outcome [4] | outcome [5] | Potency [6] | outcome [7] | Potency [8] | Potency [9] | Potency [10] | outcome [11] | Potency [13] | outcome [14] | Potency [18]

O=C(O)CCNC(=O)c1ccc(N=Nc2ccc(O)c(C(=O)O)c2)cc1
inactive: outcome [1] | Potency [2] | outcome [3] | outcome [4] | outcome [5] | Potency [6] | outcome [7] | Potency [8] | Potency [9] | Potency [10] | outcome [11] | Potency [12] | Potency [20] | Potency [13] | outcome [14] | Potency [18]

CCC(=O)c1cccc(Cl)c1
inactive: outcome [1] | Potency [2] | outcome [3] | outcome [4] | outcome [5] | Potency [6] | outcome [7] | Potency [8] | Potency [9] | Potency [10] | outcome [11] | Potency [12] | Potency [13] | outcome [14] | Potency [18]
